We go through 29 compounds from PubChem BioAssay.

Molecules are shown by their SMILES. Active and inactive are the calls of the source.
Also: test concentration not given here.

The first test in a line: S. pombe growth modifiers, basal conditions – strain 972, OD600, 24 h, no modulator, primary screen (AID 1090).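 Also: basal condition with compound alone and no growth modifier present.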 Conditions: S. pombe 972 growth, higher = more signal, called active from +8 up or from −8 down.
`CC(=O)OC[C@H]1O[C@H](CC=NOC(C)CN2CCCCc3nc(C)c(C)cc32)C=C[C@@H]1OC(C)=O` (some centres undefined): the z-score is -0.0245 (inactive).

As to `CCOC(=O)[C@H](Cc1ccccc1)NC(=O)CCC1CC(OC(=O)NCCc2ccc(F)cc2)CC2(CCCC(COC(=O)NCc3cccc(C(F)(F)F)c3)O2)O1` (some centres undefined), the z-score was 0.106 (inactive).

Regarding `O=C1C=C[C@@H](O)[C@@H]2[C@@H]3C(=O)N(Cc4ccc5c(c4)OCO5)C(=O)[C@@H]3CC[C@@H]12`, the z-score is -0.681 (inactive).

Consider `O=C1CCCC=C1C(O)c1ccc([N+](=O)[O-])cc1` (centres undefined), for which the z-score is 0.0434 (inactive).

On to `COC(=O)CC=C[C@@H](C)[C@@H](C=NOC(C)CN1CCCCc2nc(C)c(C)cc21)NS(=O)(=O)c1ccc(C)cc1` (some centres undefined), for which the z-score was 0.22 (inactive).

As to `CC(CCC(=O)OC[C@H]1O[C@H](C#Cc2ccccc2)C=C[C@@H]1Oc1ccc(C)cc1)=NOC(C)CN1CCCc2nc(C)c(C)cc21` (some centres undefined), the z-score was -1.77 (inactive).

Take `CCN1C(=O)[C@H]2[C@H]3[C@H](O)[C@H](O)CC(=NO[C@H](C)c4cn([C@@H]5COC[C@H]5O)nn4)[C@@H]3CC[C@H]2C1=O`: the z-score is 1.01 (inactive).

Take `COc1ccc(-c2cnnc(CCCn3ccnc3-c3ccccc3)n2)cc1`: the z-score was -0.513 (inactive).

The nature of the next test: budding yeast growth modifiers under rapamycin – strain BY4716, OD600, 96 h, primary screen (AID 1091). To be noted: S. cerevisiae BY4716 + rapamycin, higher = more signal, called active from +8 up or from −8 down.
Take `O=C1C=C[C@@H](O)[C@@H]2[C@@H]3C(=O)N(C4CCCCC4)C(=O)[C@@H]3CC[C@@H]12`: the z-score is -1.27 (inactive).

For the compound `C[C@@H]1CC[C@H]2C(=O)OC(Cc3ccccc3)CN2[C@H]1c1ccc(Br)cc1` (some centres undefined), the z-score is -0.624 (inactive).

For the compound `O=C1[C@H]2[C@H]3[C@H](O)[C@H](O)CC(=NO[C@@H]4O[C@H](CO)[C@@H](O)[C@H](O)[C@H]4O)[C@H]3CC[C@H]2C(=O)N1c1ccc(F)cc1F`, the z-score is -1.99 (inactive).

On to `COc1ccc(COC(=O)NN=C2C[C@@H](O)[C@@H](O)[C@@H]3[C@@H]4C(=O)N([C@@H](C)c5ccccc5)C(=O)[C@@H]4CC[C@H]23)cc1`, for which the z-score was -0.556 (inactive).

On to `CC(=O)OC[C@H]1O[C@H](CC=NO[C@H](C)c2cn([C@@H]3COC[C@H]3O)nn2)C=C[C@@H]1OC(C)=O`, for which the z-score is -0.277 (inactive).

As to `COc1ccc(O[C@H]2C=C[C@@H](c3ccccc3)O[C@@H]2CO)cc1`, the z-score was -1.02 (inactive).

Regarding `CCOC(=O)[C@H](Cc1ccccc1)NC(=O)CCC1CC(OC(=O)NCCc2ccc(F)cc2)CC2(CCCC(COC(=O)NCCOc3ccccc3)O2)O1` (some centres undefined), the z-score is 0.0763 (inactive).

For `O=C1C[C@@H](O)[C@@H](O)[C@@H]2[C@@H]3C(=O)N(C4CCCCC4)C(=O)[C@@H]3CC[C@@H]12`, the z-score was -0.149 (inactive).

On to `CC(CCN1CCCCc2nc(C)c(C)cc21)=NO[C@@H](C)c1cc(-c2c(C)cc(C)cc2C)no1`, for which the z-score is -0.199 (inactive).

As to `CCOC(=O)[C@H](CC(C)C)NC(=O)CCC1CC(OC(=O)NCc2ccc3c(c2)OCO3)CC2(CCCC(COC(=O)NCCOc3ccccc3)O2)O1` (some centres undefined), the z-score was -0.211 (inactive).

For the compound `C=CC[C@@H]1C=C[C@H](ON=C(C)CCN2CCCc3nc(C)c(C)cc32)[C@@H](CO)O1`, the z-score is -0.184 (inactive).

As to `O=C1CCCC=C1C(O)C1CCCCC1` (centres undefined), the z-score is -0.478 (inactive).

For `CO[C@H]1COC(=O)CC=C[C@H](C)[C@H](OC)COC(=O)[C@@H](C)NC(=O)CC=C[C@@H]1C`, the z-score was -0.735 (inactive).

Take `COC(=O)CC=C[C@@H](C)[C@@H](C=NOC[C@@H](C)[C@H](OCc1ccccc1)C(C)C)OC`: the z-score was 1.13 (inactive).

With `CC(C)CON=C1C[C@@H](O)[C@@H](O)[C@@H]2[C@@H]3C(=O)N(C(C)(C)C)C(=O)[C@@H]3CC[C@@H]12`, the z-score was -0.147 (inactive).

As to `CC1(C)O[C@H]2OC([C@H](O)CON3C(=O)c4ccccc4C3=O)[C@H](O)[C@H]2O1` (some centres undefined), the z-score was -0.425 (inactive).

For the compound `CCOC(=O)CCN1C(=O)[C@H]2[C@H]3[C@H](O)[C@H](O)CC(=NNC(=O)OCC)[C@H]3CC[C@H]2C1=O`, the z-score was 0.305 (inactive).

For `CCN(CC)CC(O)CN1CCCCc2nc(C)c(C)cc21` (centres undefined), the z-score was -0.425 (inactive).

As to `CC(C)=NO[C@@H](C)c1cn([C@H](CO)Cc2ccccc2)nn1`, the z-score was -0.735 (inactive).

Turning to `O=C(NN=C1C[C@@H](O)[C@@H](O)[C@@H]2[C@@H]3C(=O)N(Cc4ccccc4)C(=O)[C@@H]3CC[C@H]12)OCc1ccccc1`, the z-score is -1.27 (inactive).

On to `CCOC(=O)CCN1C(=O)[C@H]2[C@H]3[C@H](O)[C@H](O)CC(=NOCC=C(C)CCC=C(C)C)[C@H]3CC[C@H]2C1=O`, for which the z-score is -0.188 (inactive).
